The record followed here is PubChem BioAssay (NCI).

The panel holds about 83,000 compounds, 20% with a hit somewhere; the sample as a whole holds those more often.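 The endpoint reported here, percent growth, reads 100 for growth as untreated, 0 for no net growth and -100 for all cells dead.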 Activity calls are given as the source filed them. The calls were made as follows: active = growth percent below 10; inactive = the rest.

In the assay the test system is HL-60(TB) leukemia. As to the kind of experiment: NCI-60 one-dose screen, 48 h (100 = growth as untreated, 0 = no growth, -100 = all killed). The settings on record: 10 µM unless noted.
In the case of `COc1ccc2oc(=O)cc(-c3c(C#N)c(N)n4nc(N)c(C#N)c4c3C#N)c2c1`, the growth is 96.4% (inactive).

For `O=C(O)c1ccc2c(c1Cl)C(=O)c1ccccc1C2=O`, the growth is 56.6% (inactive).

With `O=C1Nc2c(C(=O)O)cccc2/C1=N/c1n[nH]c(=S)s1`, the growth was 79.7% (inactive).

`CCNc1nc(-c2ccc(F)cc2)c(C#N)c(=O)n1C`: the growth is 85.8% (inactive).

For `COc1ccc(C(c2ccc(OCCN(C)C)cc2)c2cc3ccccc3c3ccccc23)cc1` (stereo not drawn), the growth is 3.59% (active).

For `CCOC(=O)/C(O)=C(\C=N\C(=S)Nc1ccc(Cl)c(Cl)c1)C(=O)OCC`, the growth is 83.6% (inactive).

With `CCOC(=O)CN1/C(=N/c2sc3c(c2C(=O)OCC)CCN(C(=O)OCC)C3)SC(=O)/C1=C\C(=O)OC`, the growth is 79.9% (inactive).

For the compound `[2H]C([2H])([2H])Oc1ccc(F)cc1/C=C/C(=O)/C=C(/C=C/c1cc(F)ccc1OC([2H])([2H])[2H])OB(F)F`, the growth was 30.1% (inactive).

Consider `COc1ccc(C2C(C#N)=C(N)Oc3c2sc2c(F)cccc32)cc1` (stereo not drawn), for which the growth is -29% (active).

Turning to `O=C1c2cccc3cccc(c23)C(=O)N1N1C(=O)c2cccc3c(NC4CCCCC4)ccc(c23)C1=O`, the growth was 99.3% (inactive).

For the compound `O=C1NC(=S)S/C1=C\N1N=C(c2ccc(Cl)cc2)CC1c1ccc(F)cc1` (stereo not drawn), the growth is 99.5% (inactive).

For `CC(C)CC(NC(=O)C(CCCN=C(N)N)NC(=O)OCc1ccccc1)C(=O)NC(CNC(=O)/C=C/c1ccccc1)C(C)C` (stereo not drawn), the growth was 102% (inactive).

Turning to `Cc1noc(C)c1-c1cc(O)cc(C(O)c2ccccc2)c1` (stereo not drawn), the growth was 10% (inactive).
